# Source: PubChem
# Hits are enriched below; roughly 2.9% of the tested compounds scored in any of these assays.
# PLC-gamma1 inh = inhibitors of human phospholipase C gamma1; P19174; purified PLC-gamma1, fluorogenic substrate, fluorescence; inhibition, % at 12.2 µM; 370,000 tested, 0.84% active; AID 720700
# Target sequence (P19174 whole entry, looked up): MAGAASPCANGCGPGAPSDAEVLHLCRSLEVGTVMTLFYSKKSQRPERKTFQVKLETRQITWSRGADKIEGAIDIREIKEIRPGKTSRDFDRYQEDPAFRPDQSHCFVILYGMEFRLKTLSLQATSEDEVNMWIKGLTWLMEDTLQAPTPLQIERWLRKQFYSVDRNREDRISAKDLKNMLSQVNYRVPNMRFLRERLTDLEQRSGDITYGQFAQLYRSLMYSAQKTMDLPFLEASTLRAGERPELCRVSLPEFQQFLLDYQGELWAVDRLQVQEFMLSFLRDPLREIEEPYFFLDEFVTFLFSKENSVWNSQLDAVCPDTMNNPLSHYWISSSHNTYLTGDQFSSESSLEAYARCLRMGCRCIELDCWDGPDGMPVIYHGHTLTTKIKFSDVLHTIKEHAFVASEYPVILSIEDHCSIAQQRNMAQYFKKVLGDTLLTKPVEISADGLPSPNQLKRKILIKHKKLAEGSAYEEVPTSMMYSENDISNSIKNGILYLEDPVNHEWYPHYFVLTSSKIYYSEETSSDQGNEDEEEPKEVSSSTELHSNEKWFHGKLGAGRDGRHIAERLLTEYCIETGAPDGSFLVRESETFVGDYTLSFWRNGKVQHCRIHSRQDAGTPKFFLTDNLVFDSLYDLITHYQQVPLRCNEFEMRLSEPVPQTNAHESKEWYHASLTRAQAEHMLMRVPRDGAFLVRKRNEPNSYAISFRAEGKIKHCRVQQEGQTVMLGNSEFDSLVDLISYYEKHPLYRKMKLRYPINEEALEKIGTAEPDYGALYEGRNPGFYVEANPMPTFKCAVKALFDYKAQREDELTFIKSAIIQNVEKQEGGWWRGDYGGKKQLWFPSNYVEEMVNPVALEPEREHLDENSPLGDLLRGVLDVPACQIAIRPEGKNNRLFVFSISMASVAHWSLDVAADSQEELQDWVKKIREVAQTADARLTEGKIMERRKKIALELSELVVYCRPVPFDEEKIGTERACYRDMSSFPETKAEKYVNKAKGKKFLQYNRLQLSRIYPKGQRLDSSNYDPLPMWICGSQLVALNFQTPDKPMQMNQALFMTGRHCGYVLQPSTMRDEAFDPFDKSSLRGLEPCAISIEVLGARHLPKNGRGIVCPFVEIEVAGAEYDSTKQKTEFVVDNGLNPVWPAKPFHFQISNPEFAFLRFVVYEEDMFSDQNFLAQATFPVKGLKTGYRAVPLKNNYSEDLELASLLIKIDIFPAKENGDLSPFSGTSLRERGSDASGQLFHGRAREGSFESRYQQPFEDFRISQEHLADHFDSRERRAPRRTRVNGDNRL
# ADAM10 inh = ADAM10 inhibition, QFRET primary screen; O14672; recombinant ADAM10, EDANS/DABCYL FRET peptide cleavage, 3 h; inhibition, % at 7 µM; 370,000 tested, 0.62% active; AID 720582;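 active = inhibition above a per-campaign cutoff equal to the mean of compounds falling between control-based bounds plus 3 SD, cut at about 20% in these data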
# ADAM17 inh = ADAM17 inhibition, QFRET primary screen | P78536 | recombinant ADAM17, EDANS/DABCYL FRET peptide cleavage | inhibition, % at 6.95 µM | 370,000 tested, 0.83% active | AID 720648;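 active = inhibition above the mean of compounds lying between control limits plus 3 SD, set per campaign, cut at about 8.5% in these data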
# proKLK7 act = activators of human kallikrein-7 zymogen | purified proKLK7, EDANS-DABCYL substrate fluorescence; 100% is mature enzyme control, 0% vehicle | activation, % at 7 µM | 370,000 tested, 0.9% active;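 active = activation above the mean of all tested compounds plus 3 SD, computed per campaign excluding outliers beyond control limits, cut at about 13% in these data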
# PLC-beta3 inh = blocks human PLC-beta3 enzyme activity | Q01970 | Purified PLC-beta3, fluorogenic substrate, fluorescence | inhibition, % at 12.2 µM | 370,000 tested, 0.18% active; in the data active = inhibition above about 11%
# PLCg1 ctr = inhibits human PLC-gamma1 in PLC-beta3 counter-screen. shares compounds with PLC-gamma1 inh. purified PLC-gamma1, fluorogenic substrate, fluorescence. inhibition, % at 12.3 µM. 3,300 tested, 3.1% active. AID 743258
# PLCbeta3 conf = confirmation of human PLC-beta3 inhibitors; inhibition, % at 12.3 µM; AID 743261; 3,300 tested, 1% active; shares compounds with PLC-gamma1 inh; purified PLC-beta3, fluorogenic substrate fluorescence; in the data active = inhibition above about 11%
# Hits are given with their value; i = inactive; nt = no result given. Rule as the data show it, unless noted: active = inhibition above about 9.5%; inactive = the rest.
SMILES,PLC-gamma1 inh,ADAM10 inh,ADAM17 inh,proKLK7 act,PLC-beta3 inh,PLCg1 ctr,PLCbeta3 conf
Cc1ccc(OCC(=O)NNC(=O)c2ccc3c(=O)n4c(nc3c2)CCC4)cc1,i,i,i,i,i,nt,nt
CN(CC(=O)NCCN1CCN(Cc2ccccc2)CC1)S(=O)(=O)c1cccc2nsnc12,i,i,i,i,i,nt,nt
O=C(NCc1ccco1)c1ccc(CNc2c(N3CCCCC3)c(=O)c2=O)cc1,i,i,i,i,11,i,i
O=C(COC(=O)c1ccccc1SCC(=O)N1CCCC1)NC1CCS(=O)(=O)C1 (stereo not given),i,i,i,i,i,nt,nt
O=C(NC1CCCCN(Cc2cccc(C(F)(F)F)c2)C1=O)c1ccc(-c2ccccc2)cc1 (stereo not given),i,i,i,i,i,nt,nt
CC(C)(C)NC(=O)C[C@H]1C[C@H](C(=O)N2CCCCC2)[C@@]2(CCc3ccccc3)c3[nH]c4ccc(Cl)cc4c3CCN2C1=O,11,i,i,i,11,i,i
NC(Cc1ccc(C(F)(F)F)cc1)c1csc(NC(=O)NCCc2ccccc2)n1 (stereo not given),12,i,i,i,i,i,i
CCOC(=O)c1cnn(-c2nc(-c3ccccc3F)cs2)c1C(F)(F)F,9.8,i,i,i,i,i,i
CCC(C)(O)C(=O)N[C@H]1CCCN1C(=O)/C=C/c1ccccc1 (stereo not given in full),10.6,i,i,i,i,i,i
COC(=O)C(C)(C)c1cccnc1C#N,76,i,i,i,i,77,i
COC(=O)C1=C(C)NC(C)=C(C(=O)OC)C1C(=O)OC(C)C(=O)c1ccccc1 (stereo not given),i,i,i,i,i,nt,nt
Cc1ccc(/C=C/C(=O)O)cc1S(=O)(=O)N1CCc2ccccc2C1,11.4,i,i,i,i,i,i
Fc1ccc(C(c2nnnn2C2CCCC2)N(Cc2ccco2)CC2CCCO2)cc1 (stereo not given),11.0,i,i,i,11.5,i,i
O=C(Nc1cc2c(cc1[N+](=O)[O-])OCCO2)c1cccnc1,10,i,i,i,i,i,i
CN1N=C(C(=O)N=c2sc3ccccc3n2C)CCC1=O,i,i,i,i,i,nt,nt
O=C(NCC(c1ccccc1)c1ccccc1)[C@H](Cc1ccccc1)NC1(C(=O)NC2CCCCC2)CCCC1,i,i,i,nt,i,nt,nt
O=C(O)CC(Cc1ccc(Cl)cc1)C(=O)Nc1cc(Cl)ccc1Cl (stereo not given),11.8,i,i,i,i,i,i
COc1ccc2nc(Nc3nc(CSc4ccc(C)cc4)cc(=O)[nH]3)nc(C)c2c1,i,i,i,i,i,nt,nt
Cc1ccc(CNC(=O)CCCC(=O)O)cc1,i,i,i,i,10.8,i,i
CC(C)COP(=O)(CNC(=O)CN1C(=O)c2ccccc2S1(=O)=O)OCC(C)C,9.8,i,i,i,i,i,i
O=C(CCS(=O)(=O)c1cccs1)Nc1ccc(C(=O)NCc2ccc(F)cc2)cc1,9.6,i,i,i,i,i,i
COc1cc(F)ccc1S(=O)(=O)N1CCN(c2ccccc2)CC1,i,i,i,i,i,nt,nt
Fc1ccc2cc(C3=CCCCC3)ncc2c1,i,i,i,i,i,nt,nt
Cc1ccc(S(=O)(=O)CCC(=O)Nc2nc(-c3ccncc3)cs2)cc1,13,i,i,i,i,i,i
CCCn1c(=O)cc(N)n(-c2ccc(OC(F)(F)F)cc2)c1=O,i,i,i,i,i,nt,nt
SMILES,PLC-gamma1 inh,ADAM10 inh,ADAM17 inh,proKLK7 act,PLC-beta3 inh,PLCg1 ctr,PLCbeta3 conf
CN(C)S(=O)(=O)c1cc(NC(=O)[C@H](Cc2ccccc2)N2C(=O)c3ccccc3C2=O)ccc1Cl,i,i,i,i,11,i,i
CC(=O)c1cnc2sccn2c1=O,14,i,i,i,i,i,i
Cc1ccc(-c2nc(C3CCCN(S(=O)(=O)c4cccs4)C3)no2)cc1 (stereo not given),i,i,i,i,i,nt,nt
Cc1ccc(Nc2nc(Oc3ccc(=O)[nH]n3)nc(N(C)C)n2)cc1,10.0,i,i,i,i,i,i
O=C(CC(=O)N/N=C/c1ccc(O)cc1)N/N=C/c1ccc(O)cc1,12,i,i,i,i,i,i
COc1ccc(C(C)NC(=O)C2CCCC2)cc1OC (stereo not given),i,i,i,i,i,nt,nt
CC(C)Cc1ccc(S(=O)(=O)Nc2cccnc2)cc1,9.8,i,i,i,i,i,i
Cc1ccc(SCc2cc(=O)[nH]c(Nc3nc(C)c4cccc(C)c4n3)n2)cc1,13,i,i,i,i,i,i
Cc1cc(C)c2nc(NNC(=O)c3ccc(S(=O)(=O)N4CCc5ccccc5C4)cc3)sc2c1,i,i,i,i,i,nt,nt
COc1ccc(NC(=O)Nc2ccc3c(c2)CC(=O)N([C@H](C)CO)C[C@@H](C)[C@H](CN(C)C(=O)Nc2ccccc2)O3)cc1,i,i,i,i,i,nt,nt
C/C(CC(=O)Nc1ccc2c(c1)OCCO2)=N\NC(=O)c1cccc(O)c1,i,i,i,i,i,nt,nt
CC(=O)Nc1ccc(/C=N/NC(=O)c2cc(-c3ccco3)nc3ccccc23)cc1,i,i,i,i,i,nt,nt
O=S(=O)(NCCCCCNS(=O)(=O)c1ccc(F)cc1)c1ccc(F)cc1,i,i,i,i,i,nt,nt
CCn1c2ccccc2c2cc(NC(=O)CSc3nnc(-c4cccc(F)c4)o3)ccc21,12.6,i,i,i,i,i,i
COc1ccccc1C(CCN(Cc1cccs1)C(C)=O)c1ccco1 (stereo not given),i,i,i,i,i,nt,nt
Cc1cccc(Nc2nnc(SCc3cn4ccsc4n3)s2)c1,10,i,i,i,i,i,i
O=C(Cn1nnc(-c2ccncc2)n1)Nc1ccc(Cl)cc1,i,i,i,i,i,nt,nt
Clc1ccccc1CNc1ncnc2nc[nH]c12,i,i,i,i,i,nt,nt
CCOC(=O)c1ccc(NC(=O)C(=O)NCC2CCCO2)cc1 (stereo not given),i,i,i,i,i,nt,nt
O=C(CSc1nnc(-c2ccccn2)n1Cc1ccco1)Nc1ccc(Oc2ccccc2)cc1,11,i,i,i,i,i,i
COCCNC(=O)C1(C)CCCN(C(=O)COc2ccccc2)C1 (stereo not given),i,i,i,i,i,nt,nt
C[N+](C)(C)CCOC(N)=O,11,i,i,i,i,i,i
COc1cc(C(=O)NCC2(N(C)C)CCCCC2)ccc1OCc1ccccc1,13.0,i,i,i,i,i,i
C[C@@H]1CN(c2ccc(N3CCN(C(=O)OC(C)(C)C)C[C@H]3C)cc2C#N)CCN1Cc1ccccc1,i,i,i,i,i,nt,nt
C#CCNC(=O)C[C@@H]1C[C@]2(C(=O)OCC)CCC3=C2N(CCC3)C1=O,i,i,i,i,i,nt,nt
COc1ccc(-n2c(C)cc(/C=C3/SC(=S)N(C)C3=O)c2C)cc1,11,i,i,i,i,i,i
O=C(O)c1ccc(S(=O)(=O)NCC2CCCO2)cc1 (stereo not given),11.0,i,i,i,i,i,i
